Screening data (PubChem)
Calb FLC – C. albicans growth inhibition with fluconazole, primary screen, CaCi-2 strain, Alamar Blue fluorescence; 0.57% of 300,000 active; C. albicans CaCi-2 (fluconazole-resistant clinical isolate) + fluconazole, 48 h; growth inhibition, % (concentration not given with the values);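 active = growth inhibition above about 58% in most replicates, limit read from the data, passing the limit was not always enough; inconclusive = exactly half the replicates above a set limit; inactive = most replicates below a set limit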;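 note: all wells also contain fluconazole at 8 µg/ml as a sub-toxic cotreatment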
PP1 counter – PP1-alpha phosphatase inhibitors, primary screen, counter-screen for PP5 inhibitor project, biochemical, fluorescence, OMFP substrate, single point; Serine/threonine-protein phosphatase PP1-alpha catalytic subunit (Homo sapiens), P62136; purified PP1alpha; inhibition, % at 6.7 µM; 0.9% of 320,000 active; AID 2235, 2010;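 active = inhibition above the mean inhibition of all tested compounds plus 3 SD, computed separately for each screening campaign, cut at about 15% in these data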
Target sequence (P62136 whole entry, looked up): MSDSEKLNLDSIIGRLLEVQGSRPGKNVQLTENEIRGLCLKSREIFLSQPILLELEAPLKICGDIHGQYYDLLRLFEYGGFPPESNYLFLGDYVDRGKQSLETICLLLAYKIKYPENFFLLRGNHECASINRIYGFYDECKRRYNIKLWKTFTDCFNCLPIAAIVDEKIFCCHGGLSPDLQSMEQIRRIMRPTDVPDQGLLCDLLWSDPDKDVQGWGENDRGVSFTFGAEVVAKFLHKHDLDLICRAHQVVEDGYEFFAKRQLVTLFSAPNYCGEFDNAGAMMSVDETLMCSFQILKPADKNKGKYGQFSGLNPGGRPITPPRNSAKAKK
PP5 inh – PP5 phosphatase inhibitors, primary screen, biochemical, fluorescence; 0.18% of 320,000 active; Serine/threonine-protein phosphatase 5 (Homo sapiens), P53041; purified PP5c, OMFP substrate fluorescence; inhibition, % at 6.7 µM;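 active = inhibition above the campaign's mean inhibition across all tested compounds plus 3 SD, cut at about 9.5% in these data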
Mdm2-MdmX inh – inhibitors of human Mdm2-MdmX association, primary screen, cell-based, luminescence, split luciferase, SaOS-2, uHTS; SaOS-2 split-luciferase Mdm2/MdmX complementation; inhibition, % at 8 µM; 3% of 330,000 active;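 active = inhibition of at least 50% at 8 µM in the primary screen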
CSC inhib – cancer stem cell viability inhibitors, primary screen, luminescence | cancer stem cell-like cells viability | inhibition, % at 7.5 µM | 1.1% of 300,000 active; in the data active = inhibition above about 75%; inconclusive = no clear call, values can overlap the other calls; tested in HMLE shEcad cells
Beta apoptosis – inhibitors of cytokine-induced beta cell apoptosis, primary screen, luminescence; INS-1E cytokine-induced death, ATP luminescence, 48 h; percent of positive-control rescue, neutral wells zero; protection from apoptosis, % (test concentration not listed); 0.8% of 300,000 active; AID 435005, 2010;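 active = Every replicate reaches about 75%, or at least half do and their mean reaches it too, limit read from the data; inconclusive = At least half of replicates reach the limit but their mean does not; inactive = Under half of replicates reach the limit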;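 note: higher means more ATP so stronger rescue from cytokine killing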
Mdm2-MdmX conf – Mdm2-MdmX complex disruptors, retested hits, confirmation, luminescence, single concentration. shares compounds with Mdm2-MdmX inh. Mdm2-MdmX binding, luminescent assay. inhibition, % at 8 µM. 55% of 10,000 active. AID 489028, 2010; in the data active = inhibition above about 40%
FLuc counter – full-length luciferase signal inhibition, confirmation, counter-screen for Mdm2/MdmX interaction inhibitor project, cell-based, single concentration, SaOS-2; inhibition, % at 8 µM; SaOS-2 full-length luciferase counterscreen, luminescence; 77% of 6,200 active; shares compounds with Mdm2-MdmX inh;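 active = mean inhibition at 8 µM reaching about 37%, which flags the compound as non-specific, limit read from the data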;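 note: p53-null SaOS-2 cells with luciferase driven by a doxycycline-inducible promoter; compound on cells about two nights before reading with doxycycline added after day one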
Numbers stand for hits; 0 = inactive; ? = inconclusive; - = no result shown; + = active, no number. Sampled rows, rich in hits. Any-hit rate of the full collection: about 4.9%.

SMILES | Calb FLC | PP1 counter | PP5 inh | Mdm2-MdmX inh | CSC inhib | Beta apoptosis | Mdm2-MdmX conf | FLuc counter
Cc1cc(Cl)n2nc(C)c(-c3ccc(Cl)cc3)c2n1 | 113 | 0 | 0 | 91 | 0 | 0 | 52 | 0
Cc1cccc(CSc2cccc3cccnc23)c1 | 0 | 0 | 0 | 51 | 0 | 0 | 67 | 37
O=C1N(c2ccccc2C(F)(F)F)O[C@]1(c1ccccc1)C1CCCCC1 | - | 0 | 0 | 85 | 0 | 0 | 62 | 51
COc1cc(NC(=O)c2ccno2)cc(C(=O)Nc2cccc(C(F)(F)F)c2)c1 | 0 | 0 | 0 | 0 | 0 | 0 | - | -
CN1C2CCC1/C(=C\c1ccccc1)C(=O)/C2=C\c1ccccc1 | 0 | 0 | 0 | 95 | 92 | 0 | 57 | 0
COc1ccc(/C=N/NC(=O)C(O)(c2ccccc2)c2ccccc2)cc1OC | 0 | 0 | 0 | 0 | 0 | 0 | - | -
CC(C)(C)OC(=O)CNC(=O)c1nc[nH]c1C(=O)N1CCc2ccccc2C1 | 0 | 0 | 0 | 0 | 0 | 0 | - | -
CS(=O)(=O)c1ccc(C(=O)OCC(=O)NC(=O)C2CCCCC2)cc1[N+](=O)[O-] | 0 | 0 | 0 | 50 | 0 | 0 | 0 | -
O=C(Nc1ccc(Cl)cc1)c1nc[nH]c1C(=O)NCCCCNC(=O)c1[nH]cnc1C(=O)Nc1ccc(Cl)cc1 | - | - | - | 99 | 0 | 0 | 73 | 69
CCCc1c(NC(=O)Nc2ccc(F)cc2)cnn1-c1ccc(Cl)cc1 | 0 | 0 | 0 | 61 | 0 | 0 | 0 | -
CC(=O)NCC(=O)OCc1ccc([N+](=O)[O-])cc1 | 0 | 0 | 0 | 0 | 0 | 0 | - | -
O=C1CC(c2ccccc2F)c2cc3c(cc2N1)CCC3 (stereo not drawn) | 0 | 0 | 0 | 58 | - | - | 58 | 57
COc1ccc(NC(=S)NNc2ccc([N+](=O)[O-])cc2S(=O)(=O)Nc2ccc(C)cc2C)cc1 | ? | 0 | 0 | 0 | 0 | 0 | - | -
O=C(CCN1C(=O)/C(=C/c2ccccc2)SC1=S)NCCc1ccc(O)cc1 | 0 | 0 | 0 | 98 | 0 | 0 | 88 | 60
O=[N+]([O-])c1ccccc1/C=C/C=N/n1c(-c2ccccc2)n[nH]c1=S | 0 | 0 | 0 | 0 | 0 | 0 | - | -
O=C(O)CCNC(=O)C12CC3CC(CC(C3)C1)C2 | 0 | 0 | 0 | 0 | 0 | 0 | - | -
COc1ccccc1[C@@]1(C)ON(c2ccccc2C(F)(F)F)C1=O | - | 0 | 0 | 89 | 0 | 0 | 80 | 0
Cn1ccnc1SCC(=O)Nc1cc(S(=O)(=O)N2CCOCC2)ccc1Cl | 0 | 0 | 0 | 0 | 0 | 0 | - | -
CCOc1ccccc1CNC(=O)c1ccc2nc(N3CCOCC3)sc2c1 | 0 | 0 | 0 | 0 | 0 | 0 | - | -
CCN1CCN(Cc2ccc(NC(=O)c3cc(NC(=O)c4ccno4)cc(OC)c3)cc2C(F)(F)F)CC1 | 0 | 0 | 0 | 55 | 0 | 0 | 0 | 61
Cc1ccc(S(=O)(=O)N2c3ccccc3OCC2c2ccccc2)cc1 (stereo not drawn) | 0 | 0 | 0 | 56 | 0 | 0 | 58 | 55
COc1ccc(C)cc1NC(=O)CNC(=O)c1sc2ccccc2c1Cl | 0 | 0 | 0 | 0 | 0 | 0 | - | -
O=C(O)c1ccc(Nc2nc(-c3ccc([N+](=O)[O-])cc3)nc3ccccc23)cc1 | 0 | - | - | 0 | 0 | 0 | - | -
CCN1CCN(CCCNC(=O)c2ccc3c(c2)N(Cc2ccc(C)cc2)CCS3)CC1 | 0 | 0 | 0 | 51 | 0 | 0 | 0 | -
N#CC1=C(N)OC2=C(C(=O)CCC2)[C@]12C(=O)N(CC(N)=O)c1ccccc12 | 0 | 0 | 0 | 0 | 0 | 0 | - | -
SMILES | Calb FLC | PP1 counter | PP5 inh | Mdm2-MdmX inh | CSC inhib | Beta apoptosis | Mdm2-MdmX conf | FLuc counter
CC1CCN(C(=O)CN2C(=O)c3cccc4cccc(c34)C2=O)CC1 | 0 | 0 | 0 | 0 | 0 | 0 | - | -
CCOC(=O)C1CCCN(c2ccc(NC(=O)c3snc4c(=O)[nH]c(C)nc34)cc2)C1 (stereo not drawn) | 0 | 0 | 0 | 70 | 0 | 0 | 41 | 88
Cc1ccc(-c2cnc(C3CC3)o2)cc1S(=O)(=O)Nc1ccccc1 | 0 | 0 | 0 | 61 | - | - | 66 | 0
COc1ccc(/C=N/NC(=O)c2cccc(Br)c2)cc1Cn1cc(Cl)cn1 | 0 | 0 | 0 | 60 | - | 0 | 50 | 67
COc1ccc2cc(C(=O)N/N=C/c3cc(OC)c(OC)c(OC)c3)[nH]c2c1 | - | 0 | 0 | 0 | 0 | 0 | - | -
CCOc1ccc(NC(=O)CCN2CCN(C)CC2)cc1 | 0 | 0 | 0 | 0 | 0 | 0 | - | -
O=C1Nc2ccccc2/C1=C/C(=O)c1cccs1 | 0 | 0 | 0 | 64 | 83 | 0 | 0 | -
c1ccc(CSc2ccc3nnc(-c4ccccn4)n3n2)cc1 | 0 | 0 | 0 | 0 | - | - | - | -
Nc1nc(N)c2c(ccc3nccc32)[nH]1 | 0 | 0 | 0 | 51 | 0 | 0 | 0 | -
O=C(O)Cc1ccc(OCc2ccc(Cl)nc2)cc1 | 0 | 0 | 0 | 0 | 0 | 0 | - | -
CCCCCc1cc(=O)oc2c(C(CCN3CCCC(C)C3)c3ccc4c(c3)OCO4)c(OC)cc(OC)c12 (stereo not drawn) | 0 | 0 | 0 | 79 | 108 | 0 | 0 | 66
Cc1ccc(NC2=C/C(=N/S(=O)(=O)c3cccs3)c3ccccc3C2=O)cc1 | 0 | 0 | 0 | 53 | + | 103 | 61 | 0
COc1ccc(CCNC(=O)c2cccc(NC(=O)CC3SC(N4CCCCC4)=NC3=O)c2)cc1OC (stereo not drawn) | 0 | 0 | 0 | 0 | 0 | 0 | - | -
CCOc1ccccc1Nc1nnc(SC(C)C(=O)Nc2nc(-c3ccccc3)cs2)s1 (stereo not drawn) | 0 | 0 | 0 | 86 | 0 | 0 | 79 | 0
CC(=O)Nc1nc2ccccc2n1CCOc1ccccc1 | 0 | 0 | 0 | 0 | 0 | 0 | - | -
NC(=O)/C(=C\c1ccccc1)NC(=O)c1ccc(NC(=O)c2ccccc2)cc1 | 0 | 0 | 0 | 0 | 0 | 0 | - | -
Cn1c(=O)c2c(nc(NCC3CCCC(CN)C3)n2Cc2ccc(Cl)cc2Cl)n(C)c1=O (stereo not drawn) | 0 | 0 | 0 | 58 | 0 | 0 | 42 | 65
Cc1ccc2[nH]c3c(c2c1)CCCC3C(N)=O (stereo not drawn) | 0 | 0 | 0 | 0 | 0 | 0 | - | -
Cc1c(C#N)c(NC(=O)CCl)n(Cc2ccc(F)cc2)c1C | 0 | 0 | 0 | 89 | 0 | 0 | 51 | 43
